Experimental data published in PubChem BioAssay (Tox21).
Where “and” joins values, the source holds several entries; their conditions need not be identical. Identical values can stand only once. Records with an inconclusive call do not appear. Entries that show only a call come without a potency. The source holds several records for some structures; these can differ, active in one and inactive in another. Calls of active or inactive are those of the source. Unless noted, calls follow the shape of the full dose curve.

Experiments:
[1] = Nuclear factor erythroid 2-related factor 2/antioxidant responsive element (Nrf2/ARE) small molecule agonists: qHTS cell viability counter screen in human keratinocytes (AID 1919968; active = well fitted curve in the direction sought with a large enough effect in the repeat runs; an effect the other way counts as inactive or inconclusive; also: nearly all actives have a fitted effect of over 55% in size; also: potency is read from the fitted curve at half-maximal effect)
In short: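 After a 5 h attachment period, ARE-reporter keratinocytes were dosed with compounds in DMSO and then cultured 23 h at 37 C. Cell viability came from CellTiter-Fluor signal read after a further 1 h.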

[2] = Nuclear factor erythroid 2-related factor 2/antioxidant responsive element (Nrf2/ARE) small molecule agonists: luciferase reporter gene qHTS assay in human keratinocytes (AID 1919969); also: nearly all actives have a fitted effect of over 35% in size
[3] = biological target: Gonadotropin-releasing hormone receptor (Homo sapiens) (UniProt P30968); assay: Human gonadotropin-releasing hormone receptor (GnRHR) small molecule agonists, calcium flux assay in GnRHR-HEK293 cells (AID 1920063); also: nearly all actives have a fitted effect of over 35% in size
Sequence of Gonadotropin-releasing hormone receptor (Homo sapiens) (P30968 whole entry, looked up): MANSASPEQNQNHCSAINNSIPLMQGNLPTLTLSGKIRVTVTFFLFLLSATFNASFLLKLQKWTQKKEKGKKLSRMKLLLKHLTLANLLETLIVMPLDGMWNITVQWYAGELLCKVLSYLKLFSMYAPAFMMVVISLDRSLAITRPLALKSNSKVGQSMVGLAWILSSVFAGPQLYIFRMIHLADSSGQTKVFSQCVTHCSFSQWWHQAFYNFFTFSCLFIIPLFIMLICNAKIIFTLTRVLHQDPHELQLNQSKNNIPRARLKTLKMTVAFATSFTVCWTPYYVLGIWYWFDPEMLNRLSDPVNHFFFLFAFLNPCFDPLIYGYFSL
In short: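 We seeded human GnRHR-expressing HEK293 cells for 18 hours, loaded them with calcium dye for an hour at 37 C, added test compounds, and recorded fluorescence intensity kinetically for three minutes.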

[4] = G protein-coupled receptor (GPCR) small molecule agonists, calcium flux assay: HEK293 wild type cell line counter screen (AID 1920065)
In short: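 Calcium-sensitive dye, loaded 1 h at 37 C into cells cultured 18 h, reports compound-evoked calcium release as fluorescence (Ex/Em 480/540), measured over 3 min. Agonist mode; 15-point titrations, triplicate.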

[5] = p53 small molecule agonists, cell-based qHTS assay with human liver microsomes (AID 1963577)
In short: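 Compounds act here after metabolic activation: human liver microsomes and NADPH, both at 0.5 mg/mL final, were co-added to p53RE-bla cells. Incubation ran 16 h at 37 C, followed by LiveBLAzer detection.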

[6] = p53 small molecule agonists, cell-based qHTS assay with rat liver microsomes (AID 1963578)
In short: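 Read-out is beta-lactamase reporter fluorescence (LiveBLAzer, 2 h, room temperature, dark) in p53RE-bla cells treated 16 h at 37 C with compound, rat liver microsomes and NADPH, both 0.5 mg/mL final.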

[7] = p53 small molecule agonists, cell-based qHTS assay with human liver microsomes: qHTS cell viability counter screen (AID 1963579); also: nearly all actives have a fitted effect of over 45% in size
In short: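 Cells carrying the p53 response-element beta-lactamase reporter are treated for 16 h at 37 C with test compounds in the presence of human liver microsomes and NADPH (both 0.5 mg/mL final); ATP-based CellTiter-Glo luminescence then reports viability.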

[8] = p53 small molecule agonists, cell-based qHTS assay with rat liver microsomes: qHTS cell viability counter screen (AID 1963580); also: nearly all actives have a fitted effect of over 45% in size
In short: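 p53RE-bla HCT-116 cells were exposed 16 h at 37 C to compounds with rat liver microsomes (0.5 mg/mL) and NADPH (0.5 mg/mL). Viability was measured in the same wells as ATP content by CellTiter-Glo luminescence.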

[9] = p53 small molecule agonists, cell-based qHTS assay: qHTS cell viability counter screen (AID 1963581); also: nearly all actives have a fitted effect of over 45% in size
In short: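 Following 5 h attachment, HCT-116 p53RE-bla cells took up compound for 16 h at 37 C; the reporter was read with B/G FRET substrate (2 h RT), and viability then via CellTiter-Glo ATP luminescence.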

[10] = biological target: 5-hydroxytryptamine receptor 2A (Homo sapiens) (UniProt P28223); assay: 5-hydroxytryptamine receptor 2A (HTR2A) small molecule antagonists, cell-based qHTS assay (AID 1963586); also: nearly all actives have a fitted effect of over 45% in size; also: potency is read from the fitted curve at half-maximal effect
Sequence of 5-hydroxytryptamine receptor 2A (Homo sapiens) (P28223 whole entry, looked up): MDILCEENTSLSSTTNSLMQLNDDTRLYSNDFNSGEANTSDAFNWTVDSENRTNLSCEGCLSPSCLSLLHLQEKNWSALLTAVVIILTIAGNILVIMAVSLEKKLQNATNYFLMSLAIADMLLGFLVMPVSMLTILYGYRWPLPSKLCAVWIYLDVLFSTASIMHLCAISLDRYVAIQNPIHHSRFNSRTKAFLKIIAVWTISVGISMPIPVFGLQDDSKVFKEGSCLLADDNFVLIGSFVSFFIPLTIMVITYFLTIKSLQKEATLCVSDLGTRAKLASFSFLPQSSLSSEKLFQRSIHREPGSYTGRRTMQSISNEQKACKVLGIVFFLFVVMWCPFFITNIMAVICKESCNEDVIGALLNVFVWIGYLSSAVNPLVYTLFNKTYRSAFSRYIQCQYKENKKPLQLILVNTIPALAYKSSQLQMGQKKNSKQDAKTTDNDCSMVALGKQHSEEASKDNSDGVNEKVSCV
In short: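 Antagonist-mode intracellular calcium assay: DOI (4 nM) added after 5 min compound pre-incubation at room temperature to dye-loaded HTR2A-CHO cells. Fluorescence followed for 3 min, sampled every second.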

[11] = biological target: 5-hydroxytryptamine receptor 2A (Homo sapiens) (UniProt P28223); assay: 5-hydroxytryptamine receptor 2A (HTR2A) small molecule agonists, cell-based qHTS assay (AID 1963587); also: nearly all actives have a fitted effect of over 30% in size
In short: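 CHO cells stably expressing human HTR2A, plated 18 h, loaded with calcium dye 1 h at 37 C. Agonist mode: compounds added and intracellular calcium fluorescence recorded kinetically for 2 min at 1 sec intervals.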

[12] = biological target: Muscarinic acetylcholine receptor M1 (Homo sapiens) (UniProt P11229); assay: Cholinergic receptor muscarinic 1 (CHRM1) small molecule antagonists, cell-based qHTS assay (AID 1963588); also: nearly all actives have a fitted effect of over 40% in size; also: potency is read from the fitted curve at half-maximal effect
Sequence of Muscarinic acetylcholine receptor M1 (Homo sapiens) (P11229 whole entry, looked up): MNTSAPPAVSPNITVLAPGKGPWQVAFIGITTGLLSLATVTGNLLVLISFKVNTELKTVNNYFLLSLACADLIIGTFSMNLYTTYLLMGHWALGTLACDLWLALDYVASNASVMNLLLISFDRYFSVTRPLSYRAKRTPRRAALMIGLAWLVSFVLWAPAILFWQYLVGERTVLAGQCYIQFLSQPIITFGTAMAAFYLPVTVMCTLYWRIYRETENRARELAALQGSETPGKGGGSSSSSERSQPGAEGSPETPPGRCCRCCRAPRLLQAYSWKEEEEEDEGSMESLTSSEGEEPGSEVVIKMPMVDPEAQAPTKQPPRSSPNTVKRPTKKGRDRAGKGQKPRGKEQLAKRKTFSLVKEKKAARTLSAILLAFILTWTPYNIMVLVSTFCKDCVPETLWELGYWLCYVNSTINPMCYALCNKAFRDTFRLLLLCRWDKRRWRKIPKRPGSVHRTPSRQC
In short: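 CHRM1-CHO calcium-flux assay, antagonist mode. Cells were seeded 18 h, dye-loaded 1 h at 37 C and given compound for 5 min at RT, then acetylcholine was added at 50nM. FDSS fluorescence was read 3 min; 15 concentrations, three runs.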

[13] = biological target: Muscarinic acetylcholine receptor M1 (Homo sapiens) (UniProt P11229); assay: Cholinergic receptor muscarinic 1 (CHRM1) small molecule agonists, cell-based qHTS assay (AID 1963589); also: nearly all actives have a fitted effect of over 35% in size; also: potency is read from the fitted curve at half-maximal effect
In short: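 Measures agonist-induced intracellular calcium rise. Stable human CHRM1 CHO line, 1 h dye load at 37 C, compounds from DMSO, kinetic fluorescence read.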

[14] = cAMP Responsive Elements (CRE) small molecule agonists, cell-based qHTS assay (AID 1963590); also: potency is read from the fitted curve at half-maximal effect
In short: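 A CRE-responsive beta-lactamase reporter in HEK 293T cells was used. Treatment ran 3 h at 37 C; detection used LiveBLAzer B/G FRET substrate for 2 h at room temperature.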

[15] = cAMP Responsive Elements (CRE) small molecule antagonists, cell-based qHTS assay (AID 1963591; active = well fitted inhibition curve with a large enough effect in the signal ratio in the repeat runs, not every such curve was filed as active; the % refers to the signal ratio)
In short: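 HEK293T cells carrying a CRE-driven beta-lactamase reporter receive compound and NKH477 (0.25 uM final) for 3 h. Fluorescence from LiveBLAzer B/G FRET substrate is read after 2 h at room temperature.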

[16] = biological target: Beta-2 adrenergic receptor (Homo sapiens) (UniProt P07550); assay: Adrenergic beta2 receptor (ADRB2) small molecule antagonists, cell-based qHTS assay (AID 1963592); also: series mostly up to about 92 µM; nearly all actives have a fitted effect of over 50% in size
Sequence of Beta-2 adrenergic receptor (Homo sapiens) (P07550 whole entry, looked up): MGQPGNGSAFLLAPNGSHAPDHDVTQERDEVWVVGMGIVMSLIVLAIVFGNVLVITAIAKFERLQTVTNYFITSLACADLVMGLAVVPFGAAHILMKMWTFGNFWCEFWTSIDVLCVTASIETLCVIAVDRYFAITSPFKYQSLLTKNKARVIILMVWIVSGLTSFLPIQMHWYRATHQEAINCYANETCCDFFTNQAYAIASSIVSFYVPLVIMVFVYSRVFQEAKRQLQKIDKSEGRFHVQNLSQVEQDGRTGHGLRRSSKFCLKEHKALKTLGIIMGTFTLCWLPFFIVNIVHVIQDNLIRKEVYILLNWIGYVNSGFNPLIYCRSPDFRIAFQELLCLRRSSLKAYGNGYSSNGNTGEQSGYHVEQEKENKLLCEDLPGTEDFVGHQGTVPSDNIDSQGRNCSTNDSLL
In short: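 Cells (CHO, stable ADRB2 overexpression) incubated 18-20hr at 37C; compounds added from DMSO; agonist mix (1nM isoproterenol, 100uM IBMX, 25uM Ro-20-1724) added; 0.5hr RT; d2-cAMP and anti-cAMP-cryptate added; 1hr RT; 665/615 nm read.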

[17] = biological target: Beta-2 adrenergic receptor (Homo sapiens) (UniProt P07550); assay: Adrenergic beta2 receptor (ADRB2) small molecule agonists, cell-based qHTS assay (AID 1963593); also: potency is read from the fitted curve at half-maximal effect
In short: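 CHO cells stably over-expressing ADRB2 were plated overnight at 37C, then dosed with compounds plus a stimulation mix containing 100uM IBMX and 25uM Ro-20-1724 for 0.5hr at room temperature. cAMP was measured by HTRF competition, 1hr.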

[18] = biological target: D(2) dopamine receptor (Homo sapiens) (UniProt P14416); assay: Dopamine D2 receptor (DRD2) small molecule agonists, cell-based qHTS assay (AID 1963594); also: nearly all actives have a fitted effect of over 35% in size
Sequence of D(2) dopamine receptor (Homo sapiens) (P14416 whole entry, looked up): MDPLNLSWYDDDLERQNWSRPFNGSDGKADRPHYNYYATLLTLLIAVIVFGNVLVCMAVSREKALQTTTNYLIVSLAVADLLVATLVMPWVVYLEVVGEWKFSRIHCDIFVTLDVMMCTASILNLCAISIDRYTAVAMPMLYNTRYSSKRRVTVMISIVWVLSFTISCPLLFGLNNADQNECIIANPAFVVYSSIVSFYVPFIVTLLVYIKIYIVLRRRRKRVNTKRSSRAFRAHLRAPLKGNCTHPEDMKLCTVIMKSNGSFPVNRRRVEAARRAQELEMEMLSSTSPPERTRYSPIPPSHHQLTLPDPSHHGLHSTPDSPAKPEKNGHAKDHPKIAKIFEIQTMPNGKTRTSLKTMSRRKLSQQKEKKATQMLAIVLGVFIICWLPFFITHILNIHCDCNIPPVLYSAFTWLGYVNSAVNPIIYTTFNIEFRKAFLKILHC
In short: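 HEK293 cells stably expressing human DRD2, pre-treated with PDE inhibitor Ro20-1724 (0.1 mM final) and compound 10 min at room temperature, then stimulated with NKH477 (200nM […]) for 30 min. cAMP read by HTRF (665/620 nm).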

[19] = biological target: D(2) dopamine receptor (Homo sapiens) (UniProt P14416); assay: Dopamine D2 receptor (DRD2) small molecule antagonists, cell-based qHTS assay (AID 1963595; active = well fitted inhibition curve with a large enough effect in the signal ratio in the repeat runs, with a control signal flat; the % refers to the signal ratio; also: potency is read from the fitted curve at half-maximal effect)
In short: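 HEK293 cells stably expressing DRD2 were preincubated with 0.1 mM Ro20-1724, then with compound for 10 min at room temperature. Cells were stimulated with 200 nM NKH477 plus 12 nM quinpirole for 30 min, and cAMP was read by HTRF.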

[20] = biological target: KiSS-1 receptor (Homo sapiens) (UniProt Q969F8); assay: Human kisspeptin (KISS1R) small molecule agonists, calcium flux assay in KISS1R-HEK293 cells (AID 1920064; active = well fitted curve in the direction sought with a large enough effect in the repeat runs; an effect the other way counts as inactive or inconclusive)
Sequence of KiSS-1 receptor (Homo sapiens) (Q969F8 whole entry, looked up): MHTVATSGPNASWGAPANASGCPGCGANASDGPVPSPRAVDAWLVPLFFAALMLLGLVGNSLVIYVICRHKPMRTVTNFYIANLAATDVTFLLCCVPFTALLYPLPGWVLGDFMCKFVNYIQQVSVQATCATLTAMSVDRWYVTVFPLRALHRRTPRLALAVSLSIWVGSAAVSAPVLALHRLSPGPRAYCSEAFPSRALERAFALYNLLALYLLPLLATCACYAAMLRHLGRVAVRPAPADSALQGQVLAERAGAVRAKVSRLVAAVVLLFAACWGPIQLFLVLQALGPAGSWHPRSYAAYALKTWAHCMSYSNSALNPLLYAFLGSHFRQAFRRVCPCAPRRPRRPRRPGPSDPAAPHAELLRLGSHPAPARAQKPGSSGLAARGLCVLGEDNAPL
In short: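 Kinetic calcium assay, 1 s sampling over 3 min at Ex/Em 480/540, in HEK293 cells engineered with human KISS1R; compounds delivered in DMSO after 1 h dye loading.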

Structure (SMILES)	Potency [1]	Potency [2]	Potency [3]	Potency [4]	Potency [5]	Potency [6]	Potency [7]	Potency [8]	Potency [9]	Potency [10]	Potency [11]	Potency [12]	Potency [13]	Potency [14]	Potency [15]	Potency [16]	Potency [17]	Potency [18]	Potency [19]	Potency [20]
NC(N)=NC(N)=NCCc1ccccc1	inactive	inactive	inactive	inactive	inactive	inactive	inactive	inactive	inactive	inactive	inactive	inactive	inactive	inactive	inactive	inactive	inactive	inactive	inactive	
CCCCCCCCCCCC[N+](C)(C)C	48.4 µM (active) and 30.6 µM (active) and 48.6 µM (active)	inactive		inactive	inactive	inactive	inactive	inactive	inactive	inactive	inactive	374 nM (active) and 421 nM (active) and 334 nM (active)	27.5 µM (active) and 245 nM (active)			inactive	inactive	inactive	inactive	inactive
c1ccc2ccccc2c1	inactive	inactive	inactive		inactive	inactive	inactive	inactive	inactive	inactive	inactive	inactive	inactive	inactive	inactive	inactive		inactive	inactive	
CC(=O)OCC(COC(C)=O)OC(C)=O	inactive	inactive	inactive	inactive			inactive	inactive	inactive					inactive	inactive		inactive	inactive	inactive	
O=C1CCCCCCCCCCCN1	inactive	inactive	inactive	inactive	inactive	inactive	inactive	inactive	inactive	inactive	inactive	inactive	inactive	inactive	inactive	inactive		inactive	inactive	
C=C[C@@]1(C)CC(=O)[C@]2(O)[C@@]3(C)[C@@H](O)CCC(C)(C)[C@@H]3[C@H](O)[C@H](OC(C)=O)[C@@]2(C)O1	inactive	inactive		inactive	inactive	inactive	inactive	inactive	inactive	inactive	inactive	inactive	inactive	243 nM (active) and 298 nM (active)			119 nM (active)	inactive	30.6 nM (active) and 944 nM (active)	inactive
COCC(C)N (stereo unspecified)	inactive	inactive	inactive	inactive	inactive	inactive	inactive	inactive		inactive	inactive	inactive	inactive	inactive	inactive	inactive	inactive	inactive	inactive	
CC(=O)CCC(=O)O	inactive	inactive	inactive	inactive			inactive		inactive	inactive		inactive	inactive	inactive	inactive	inactive		inactive	inactive	
CCOC(=O)/C=C\C(=O)OCC	inactive	inactive	inactive	inactive	inactive	inactive	inactive		inactive	inactive	inactive	inactive	inactive	inactive	inactive	inactive	inactive		inactive	
CCn1cc(C(=O)O)c(=O)c2ccc(C)nc21	inactive	inactive	inactive	inactive					inactive	inactive and 3.34 µM (active)	inactive	inactive	inactive			inactive	inactive	inactive	inactive	
Cc1cccc(O)c1	inactive	inactive		inactive	inactive	inactive	inactive	inactive	inactive	inactive	inactive	inactive	inactive	inactive	inactive	inactive		inactive		inactive
O=C(c1ccccc1)C(O)c1ccccc1 (stereo unspecified)	inactive	inactive	inactive	inactive			inactive	inactive	inactive	inactive and 729 nM (active)	inactive	inactive	inactive	inactive	inactive	inactive	inactive	inactive	inactive	
